# PubChem BioAssay (NCATS)
# This is one part of the list. Results filed as inconclusive are left out. The source made the active and inactive calls. Calls come from the whole dose curve; as a rule, active = well fitted inhibition curve with a large enough effect; inconclusive = small, poorly fitted or top-dose-only effect, or another doubt; inactive = no such curve, though single readings can be large or run the other way.
# Target: DNA polymerase eta (Homo sapiens) (UniProt Q9Y253)
# Experiment: qHTS for Inhibitors of Polymerase Eta: Confirmatory Assay for Cherry-picked Compounds (AID 720502)
# Conditions: Pol eta primer extension, TAMRA/BHQ fluorescence, 10 min
# From the text: The Y-family of DNA polymerases, such as the Polymerase Eta (Pol eta), are specifically involved in DNA repair. Pol eta copies undamaged DNA with a lower fidelity than other DNA-directed polymerases. However, it accurately replicates UV-damaged DNA. When thymine dimers are present, this polymerase inserts the complementary nucleotides in the newly synthesized DNA, thereby bypassing the lesion and suppressing the mutagenic effect of UV-induced DNA damage. […] Thus, while Pol eta's (and most likely iota's) normal function is to protect humans against the deleterious consequences of DNA damage, under certain conditions they can have deleterious effects on human health. As a consequence, small molecule inhibitors of Pol eta (identified from a high throughput replication assay) have potential therapeutic applications. A 1536-well format, fluorescence based, high-throughput screen (AID 588591) is developed in collaboration with the National Institute of Child Health & Human Development (NICHD) to screen for inhibitors of the Pol eta enzyme. This screen is used to validate the activity of the selected compounds from the primary assay against the human Pol eta. Inhibition is the desired outcome for this assay. NIH Chemical Genomics Center [NCGC] NIH Molecular Libraries Probe Centers Network [MLPCN] MLPCN Grant: MH090825 Assay Submitter (PI): Roger Woodgate, NICHD
# Three microliters of reagents (buffer in column 3 and 4 as negative control while 10 nM Pol eta in columns 1, 2, and 5-48) were dispensed into a 1536-well black solid-bottom plate. Compounds (23 nL) were transferred via Kalypsys pin tool equipped with 1536-pin array. The plates were then incubated for 15 min at room temperature, and 1 uL of substrate was added to start the reaction for a final concentration of 50 nM. The substrate was made by the annealing of unlabeled oligodeoxynucleotide primer (59-[…]-39) and TAMRA-labeled reporter strand (59-[…]-6-TAMRA-39) to oligodeoxynucleotide template labeled with BHQ-2 (59-BHQ-2-[…]-39) described in detail at the Yamanaka et.al. (PLOS, 2012) reference paper. The assay plates were initially read after 0 min and again after 10 min of kinetic reaction using the PerkinElmer Viewlux reader equipped with 525 nm excitation and 598 nm emission filters.
# Potency is the fitted concentration of half-maximal effect.
# Chain of DNA polymerase eta (Homo sapiens) (Q9Y253 whole entry, looked up): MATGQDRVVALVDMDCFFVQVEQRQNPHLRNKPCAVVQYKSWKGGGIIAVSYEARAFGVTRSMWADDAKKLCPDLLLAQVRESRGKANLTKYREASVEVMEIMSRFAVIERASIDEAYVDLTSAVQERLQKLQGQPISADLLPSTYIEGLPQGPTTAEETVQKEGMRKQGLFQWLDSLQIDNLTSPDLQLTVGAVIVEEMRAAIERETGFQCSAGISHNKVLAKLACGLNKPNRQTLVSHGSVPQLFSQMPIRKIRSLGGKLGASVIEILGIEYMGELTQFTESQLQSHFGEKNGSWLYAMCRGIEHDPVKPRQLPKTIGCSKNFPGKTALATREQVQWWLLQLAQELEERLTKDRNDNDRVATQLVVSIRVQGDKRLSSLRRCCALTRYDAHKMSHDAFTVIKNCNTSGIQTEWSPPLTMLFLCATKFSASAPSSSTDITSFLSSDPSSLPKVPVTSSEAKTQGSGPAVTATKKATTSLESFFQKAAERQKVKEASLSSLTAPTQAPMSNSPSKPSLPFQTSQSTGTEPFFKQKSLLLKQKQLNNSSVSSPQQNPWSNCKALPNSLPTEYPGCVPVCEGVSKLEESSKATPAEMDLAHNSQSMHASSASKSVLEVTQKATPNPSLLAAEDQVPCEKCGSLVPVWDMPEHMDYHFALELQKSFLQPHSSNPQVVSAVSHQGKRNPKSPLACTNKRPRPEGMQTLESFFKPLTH
row,Compound,Potency
1,CCOc1ccc(NC(=O)c2ccc(NC(=O)COC(=O)c3ccc(NC(=O)CC#N)cc3)cc2)cc1,75.7 µM (active)
2,Cc1cc(C(=O)N/N=C/c2ccc(O)c([N+](=O)[O-])c2)c(C)n1-c1ccc(F)cc1,75.7 µM (active)
3,O=C(O)c1ccc2c(c1)C(=O)N(c1ccc(/C=C/C(=O)c3ccccc3)cc1)C2=O,33.8 µM (active)
4,CCC(C)Cn1c(O)cc2nn(-c3nc4ccccc4s3)c(=O)c-2c1C (configuration not stated),75.7 µM (active)
5,O=C(Nc1nc(-c2ccco2)c(-c2ccco2)s1)c1ccco1,26.9 µM (active)
6,Nc1ccc2nc3c(=O)[nH]c(=S)[nH]c3nc2c1,19 µM (active)
7,NC1=CC(=O)C(=O)c2cccnc21,26.9 µM (active)
8,N#Cc1c(N2CCCCC2)nc(N)c2c(N)nc(SCC(=O)O)cc12,19 µM (active)
9,Cc1ccc(N=C2NC(=O)/C(=C/C=C/c3ccco3)S2)cc1C,53.6 µM (active)
10,COC(=O)c1ccc(COc2ccc(/C=C/C(=O)c3ccc(OC)c(CSCC(=O)O)c3)cc2OC)cc1,60.1 µM (active)
11,COc1cccc(/C=N/Nc2ccc(S(=O)(=O)Nc3ccccc3C(=O)O)cc2[N+](=O)[O-])c1O,67.5 µM (active)
12,O=c1ccc2c(-c3ccccc3S(=O)(=O)O)c3ccc(O)c(O)c3oc-2c1O,1.07 µM (active)
